Experimental findings from PubChem BioAssay are described below.

Each structure is given as a SMILES string. Active and inactive are the calls of the source.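 How the source made its calls, unless noted: active means visually confirmed hit in the image check and inhibition above 20%; inconclusive means visually confirmed hit but inhibition not above 20%; inactive means no visual hit in the image check.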

The nature of assay [1]: inhibitors of TNFa-induced NFkB p65 translocation, primary screen, imaging, HUVEC, MLSMR starter and 10KST1 sets (AID 438;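 active means inhibition above 20% together with a positive visual image hit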;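 further: compound added about 3h40 before a 20 min TNFalpha stimulation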;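 on inhibition: signal is the nuclear over cytoplasmic p65 intensity ratio per well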). As to conditions: HUVEC TNFa-induced p65 nuclear translocation; cell count: measured here: nuclei count (cytotoxicity indicator), at 2.08 µM; inhibition: at 2 µM, stronger effect = higher value, 0% TNFa-plus-vehicle, 100% no-TNFa wells.
The nature of assay [2]: inhibitors of mutant huntingtin aggregation, primary screen, imaging, exon1htt(103Q)mCFP cells, high-content imaging (AID 483;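 active means visual image review flags a hit and inhibition of aggregation exceeds 20%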;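 further: compound exposure lasted 3 days before fixation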;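 on nuclei count: percent of the per-plate median nuclei count of sample wells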). To be noted: exon1htt(103Q)mCFP cell line, aggregate imaging, at 2 µM; inhibition of aggregation: stronger effect = higher value; nuclei count: measured here: cell count, toxicity.
Assay [3] in a line: inhibitors of E-selectin induction by TNFa, primary screen, imaging, HUVEC, immunofluorescence, MLSMR starter and 10KST1 sets (AID 487).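 On inhibition: signal is fraction of cell area covered by stained E-selectin grains.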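 On nuclei count: 100% = median nuclei count of all wells on the same plate.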 As to conditions: HUVEC TNFalpha-induced E-selectin immunofluorescence imaging, at 2 µM; inhibition: stronger effect = higher value; nuclei count: measured here: cell number, toxicity.
Assay [4] has as its target Voltage-gated potassium channel subunit beta-2 (Rattus norvegicus) (UniProt P62483). In words: KvBeta enzyme negative modulators, primary screen, biochemical, NADPH fluorescence (AID 622;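 active means fluorescence slope higher than the sample average by over 3 SD, cut at about -0.22 in these data, passing the limit was not always enough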;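 further: slope of raw intensity against log time taken from 70 to 1610 s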). As to conditions: recombinant KvBeta, 4-cyanobenzaldehyde reduction, at 10 µM, stronger effect = higher value.
For assay [5] the target is unchanged. Nature of the assay: KvBeta positive modulators, primary screen, biochemical, NADPH fluorescence (AID 623;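 active means NADPH fluorescence slope more negative than the mean of all samples by about 3 SD, 99.7% confidence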;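 further: fluorescence intensity change per second fitted from 20 to 320 s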). As to conditions: Recombinant KvBeta, NADPH fluorescence decrease slope, 10 min; at 10 µM; stronger effect = lower value.
The target in assay [6] is Alpha-2C adrenergic receptor (Homo sapiens) (UniProt P18825). In words: modulators of alpha2C/GIRK thallium flux, primary screen, cell-based, HEK293 alpha2C/GIRK1/2 (AID 624;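 active means fluorescence slope after compound addition differing from the mean of all screened samples at 99.7% confidence, in either direction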;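 further: slope of fluorescence ratio to pre-addition baseline per second over 15 to 24 s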). To be noted: thallium flux BTC fluorescence, at 10 µM, actives lie on both sides.
Sequence of Alpha-2C adrenergic receptor (Homo sapiens) (P18825 whole entry, looked up): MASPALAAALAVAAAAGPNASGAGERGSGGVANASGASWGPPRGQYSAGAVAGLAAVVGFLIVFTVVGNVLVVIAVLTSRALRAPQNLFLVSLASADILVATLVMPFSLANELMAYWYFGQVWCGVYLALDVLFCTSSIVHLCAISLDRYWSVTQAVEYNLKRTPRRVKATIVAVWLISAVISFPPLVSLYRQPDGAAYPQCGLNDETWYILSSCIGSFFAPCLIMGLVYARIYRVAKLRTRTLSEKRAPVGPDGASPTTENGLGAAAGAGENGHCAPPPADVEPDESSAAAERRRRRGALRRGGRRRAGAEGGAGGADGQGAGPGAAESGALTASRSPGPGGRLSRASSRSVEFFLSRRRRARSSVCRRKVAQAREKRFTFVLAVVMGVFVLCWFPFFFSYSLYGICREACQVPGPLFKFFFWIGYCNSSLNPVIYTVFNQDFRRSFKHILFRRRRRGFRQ
Assay [7] is described as follows: inhibitors of Sendai virus-induced IRF3 signaling, primary screen, TLR/RLR signaling modifier project, cell-based, Sendai virus stimulus, luciferase, 10K MLSCN set (AID 602276;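 active means inhibition at or above 50% at 10 µM; inactive means inhibition below 50%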;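 further: firefly luciferase from ISG56 promoter only with Renilla not read in this screen; 0% = Sendai virus plus DMSO and 100% = medium plus DMSO without virus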). To be noted: HEK293 RL24 IRF3 luciferase reporter, at 10 µM, stronger effect = higher value. On the technique in general: In a reporter assay the amount or activity of a reporter protein is the signal.

Assay [8] in a line: inhibitors of poly I:C-induced TLR3 signaling, primary screen, cell-based, poly I:C stimulus, luciferase, 10K MLSCN set (AID 602277;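 active means inhibition of the reporter signal at or above 50%; inactive means inhibition below 50%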). To be noted: HEK293-TLR3 RL24 IRF3 luciferase reporter, at 10 µM, stronger effect = higher value.

Sequence of Voltage-gated potassium channel subunit beta-2 (Rattus norvegicus) (P62483 whole entry, looked up): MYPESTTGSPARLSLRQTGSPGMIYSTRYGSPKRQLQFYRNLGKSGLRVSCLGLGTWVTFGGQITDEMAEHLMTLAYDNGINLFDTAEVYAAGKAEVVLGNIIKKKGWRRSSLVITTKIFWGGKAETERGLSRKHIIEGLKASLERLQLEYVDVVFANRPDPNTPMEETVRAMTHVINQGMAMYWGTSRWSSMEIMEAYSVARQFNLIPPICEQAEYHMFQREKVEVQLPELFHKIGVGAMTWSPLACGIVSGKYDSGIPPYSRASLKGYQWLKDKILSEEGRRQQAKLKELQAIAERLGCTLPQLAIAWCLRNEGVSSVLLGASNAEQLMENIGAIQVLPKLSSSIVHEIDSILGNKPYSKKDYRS

For the compound `CCOC(=O)N1CCC(N2C(=O)c3ccccc3C2Nc2cccnc2)CC1` (centres undefined), the cell count in assay [1] stood at 592. Moreover, the inhibition – broadly, the relative decrease from the control value, in per cent – in assay [1] was -4.5% (inactive); in assay [3], -11.7% (inactive); in assay [7], 7.61% (inactive); in assay [8], -4.54% (inactive). Moreover, the inhibition of aggregation in assay [2] is -28.1% (inactive). For the same compound, the nuclei count in assay [2] was 100%; in assay [3], 117%. The fluorescence slope in assay [4] was -0.6 (inactive). For the same compound, the NADPH fluorescence slope in assay [5] is 4.7e-06 (inactive). The slope in assay [6] was 0.00694 (inactive).
On to `COc1ccc(S(=O)(=O)Cc2ccc(C(=O)N3CCN(c4ccccc4)CC3)o2)cc1`, for which the cell count in assay [1] was determined as 524. Besides, the inhibition in assay [1] was -8.3% (inactive); in assay [3], -89.5% (inactive); in assay [7], -7.36% (inactive); in assay [8], 26.1% (inactive). Besides, the inhibition of aggregation in assay [2] is 5.7% (inactive). The nuclei count in assay [2] came out at 70.9%; in assay [3], 133%. Further, the fluorescence slope in assay [4] is -0.44 (inactive). Also, the NADPH fluorescence slope in assay [5] is -4.3e-05 (inactive). Moreover, the slope in assay [6] is 0.00594 (inactive).
For the compound `COc1ccc(C(=O)CN2C(=O)NC3(CCCc4ccccc43)C2=O)cc1OC` (centres undefined), in assay [1], the cell count stood at 412. In addition, the inhibition in assay [1] is -9% (inactive); in assay [3], 35.3% (inactive); in assay [7], 15.1% (inactive); in assay [8], 13.4% (inactive). Further, the inhibition of aggregation in assay [2] was 2.7% (inactive). In addition, the figures for the nuclei count in assay [2] and in assay [3] were 94.1% and 87.2%, respectively. The fluorescence slope in assay [4] was -0.51 (inactive). The NADPH fluorescence slope in assay [5] was -2.4e-05 (inactive). The slope in assay [6] is 0.00564 (inactive).
Consider `CCOC(=O)CSc1nc2ccccc2n1CC(=O)N1CCN(c2ccccc2)CC1`, for which the cell count in assay [1] was determined as 436. Further, the inhibition was 14.9% (inactive) in assay [1], 50.8% (inactive) in assay [3], -4.03% (inactive) in assay [7] and 1.41% (inactive) in assay [8]. In addition, in assay [2], the inhibition of aggregation was 7.6% (inactive). Also, the nuclei count is 98% in assay [2] and 99.5% in assay [3]. In addition, in assay [4], the fluorescence slope was -0.569 (inactive). The NADPH fluorescence slope in assay [5] was 2.2e-05 (inactive). In addition, the slope in assay [6] is 0.00504 (inactive).
Turning to `Fc1ccc(-c2nnc3ccc(N4CCCC4)nn23)cc1`, the cell count in assay [1] amounted to 662. Also, the inhibition was 0.5% (inactive) in assay [1], -61.6% (inactive) in assay [3], 3.21% (inactive) in assay [7] and -61.2% (inactive) in assay [8]. For the same compound, the inhibition of aggregation in assay [2] was -1% (inactive). The results for the nuclei count in assay [2] and in assay [3] were 97.7% and 120%, respectively. Moreover, in assay [4], the fluorescence slope was -0.56 (inactive). Also, the NADPH fluorescence slope in assay [5] is 2e-05 (inactive). In addition, the slope in assay [6] is 0.00653 (inactive).
Consider `Cc1nccn1CCCN1C(=O)OC2(CCCCC2)C1(C)O` (centres undefined), for which the cell count in assay [1] is 350. Also, the inhibition in assay [1] was -3% (inactive); in assay [3], -4.4% (inactive); in assay [7], 4.87% (inactive); in assay [8] it was 17.2% (inactive). For the same compound, the inhibition of aggregation in assay [2] was 2.3% (inactive). The nuclei count was 113% in assay [2] and 105% in assay [3]. Further, the fluorescence slope in assay [4] is -0.522 (inactive). Moreover, in assay [5], the NADPH fluorescence slope is -3.8e-05 (inactive). For the same compound, the slope in assay [6] is 0.00543 (inactive).
With `Cn1c(=O)c2c(nc(CN3CCc4ccccc4C3)n2Cc2cccc(Cl)c2)n(C)c1=O`, in assay [1], the cell count is 646. Moreover, the inhibition was 8% (inactive) in assay [1], -22.8% (inactive) in assay [3], 19.5% (inactive) in assay [7] and -58.7% (inactive) in assay [8]. In assay [2], the inhibition of aggregation was 0.6% (inactive). In addition, the nuclei count was determined as 102% in assay [2] and 124% in assay [3]. In addition, in assay [4], the fluorescence slope is -0.575 (inactive). In addition, the NADPH fluorescence slope in assay [5] was -4.8e-05 (inactive). Besides, the slope in assay [6] was 0.00753 (inactive).
For the compound `Cc1nc(N2CCN(c3ncccn3)CC2)c2oc3ccccc3c2n1`, the cell count in assay [1] turned out to be 583. Moreover, the inhibition in assay [1] is -8.7% (inactive); in assay [3], -56.1% (inactive); in assay [7], -3.03% (inactive); in assay [8], -57.2% (inactive). Further, in assay [2], the inhibition of aggregation was 0.3% (inactive). Further, the nuclei count amounted to 106% in assay [2] and 104% in assay [3]. Moreover, the fluorescence slope in assay [4] was -0.432 (inactive). Also, the NADPH fluorescence slope in assay [5] is -1.4e-05 (inactive). The slope in assay [6] is 0.00731 (inactive).
For the compound `CC(C)N(O)C(=O)NC(C)(C)C`, the cell count in assay [1] is 496. Further, the inhibition is 9.4% (inactive) in assay [1], 42.3% (inactive) in assay [3], 17.4% (inactive) in assay [7] and 15% (inactive) in assay [8]. In assay [2], the inhibition of aggregation was -1.8% (inactive). Also, the values for the nuclei count in assay [2] and in assay [3] were 106% and 103%, respectively. In addition, the fluorescence slope in assay [4] was -0.494 (inactive). In assay [5], the NADPH fluorescence slope was -2.2e-05 (inactive). The slope in assay [6] is 0.00463 (inactive).
For `COCCN(CC(=O)Nc1ccccc1C)S(=O)(=O)c1ccc(S(=O)(=O)N2CCCC2)cc1`, in assay [1], the cell count was found to be 404. In addition, the inhibition was -9.5% (inactive) in assay [1], -18.2% (inactive) in assay [3], 7.63% (inactive) in assay [7] and 13.5% (inactive) in assay [8]. The inhibition of aggregation in assay [2] is -6.7% (inactive). The nuclei count in assay [2] is 103%; in assay [3] it was 69.8%. In addition, the fluorescence slope in assay [4] is -0.416 (inactive). The NADPH fluorescence slope in assay [5] is -7.2e-05 (inactive). Also, the slope in assay [6] was 0.0043 (inactive).
In the case of `CCCC(=O)Nc1ccc(NC(=O)c2ccccc2OC)cn1`, in assay [1], the cell count is 376. Also, the inhibition is -3.6% (inactive) in assay [1], -23.7% (inactive) in assay [3], 1.27% (inactive) in assay [7] and -1.09% (inactive) in assay [8]. Besides, the inhibition of aggregation in assay [2] is 18.8% (inactive). Moreover, the nuclei count is 90.7% in assay [2] and 96.3% in assay [3]. Besides, the fluorescence slope in assay [4] is -0.442 (inactive). Moreover, the NADPH fluorescence slope in assay [5] is 7.2e-05 (inactive). Further, the slope in assay [6] was 0.00808 (inactive).
For the compound `CCc1nccn1S(=O)(=O)c1ccc(C)c(C)c1`, the cell count in assay [1] is 603. The inhibition in assay [1] is -11.5% (inactive); in assay [3], -33% (inactive); in assay [7], 7.1% (inactive); in assay [8], 12.9% (inactive). In addition, the inhibition of aggregation in assay [2] was 7% (inactive). Besides, the nuclei count turned out to be 94% in assay [2] and 117% in assay [3]. Further, in assay [4], the fluorescence slope is -0.618 (inactive). Also, the NADPH fluorescence slope in assay [5] is -5.2e-05 (inactive). Further, the slope in assay [6] was 0.00545 (inactive).
As for `COc1ccc(-c2nnc(SC(C)C(=O)Nc3nccs3)n2-c2ccccc2)cc1OC` (centres undefined), in assay [1], the cell count came out at 548. For the same compound, the inhibition in assay [1] was -8% (inactive); in assay [3], -36.4% (inactive); in assay [7] it was -14.8% (inactive); in assay [8] it was -2.92% (inactive). Also, the inhibition of aggregation in assay [2] is 2.8% (inactive). The values for the nuclei count in assay [2] and in assay [3] were 82.2% and 93.8%, respectively. Besides, in assay [4], the fluorescence slope is -0.496 (inactive). In addition, the NADPH fluorescence slope in assay [5] is 2.4e-05 (inactive). In addition, the slope in assay [6] is 0.0047 (inactive).
On to `COc1ccc(CCNC(=O)C2CCCN(c3nn4c(=O)cc(C)nc4s3)C2)cc1OC` (centres undefined), for which the cell count in assay [1] turned out to be 371. Also, the inhibition in assay [1] was -4% (inactive); in assay [3], -9% (inactive); in assay [7], 19.7% (inactive); in assay [8], 16.7% (inactive). In addition, the inhibition of aggregation in assay [2] was 10.8% (inactive). Also, the nuclei count in assay [2] came out at 94.9%; in assay [3], 100%. Further, in assay [4], the fluorescence slope was -0.403 (inactive). Besides, in assay [5], the NADPH fluorescence slope is -5.9e-05 (inactive). Besides, the slope in assay [6] is 0.0045 (inactive).
